ASM inhibitor – blocks human secretory acid sphingomyelinase. 340,000 compounds, 0.006% hits. Potency, µM (series often up to 57.5 µM), inactives show at the highest dose activity change, negative = inhibition, actives largely listed as inhibitors. placental ASM, HMU-PC fluorogenic substrate, 60 min. P17405; note: potency is the fitted concentration of half-maximal effect
Target sequence (P17405 47-631 limits assumed): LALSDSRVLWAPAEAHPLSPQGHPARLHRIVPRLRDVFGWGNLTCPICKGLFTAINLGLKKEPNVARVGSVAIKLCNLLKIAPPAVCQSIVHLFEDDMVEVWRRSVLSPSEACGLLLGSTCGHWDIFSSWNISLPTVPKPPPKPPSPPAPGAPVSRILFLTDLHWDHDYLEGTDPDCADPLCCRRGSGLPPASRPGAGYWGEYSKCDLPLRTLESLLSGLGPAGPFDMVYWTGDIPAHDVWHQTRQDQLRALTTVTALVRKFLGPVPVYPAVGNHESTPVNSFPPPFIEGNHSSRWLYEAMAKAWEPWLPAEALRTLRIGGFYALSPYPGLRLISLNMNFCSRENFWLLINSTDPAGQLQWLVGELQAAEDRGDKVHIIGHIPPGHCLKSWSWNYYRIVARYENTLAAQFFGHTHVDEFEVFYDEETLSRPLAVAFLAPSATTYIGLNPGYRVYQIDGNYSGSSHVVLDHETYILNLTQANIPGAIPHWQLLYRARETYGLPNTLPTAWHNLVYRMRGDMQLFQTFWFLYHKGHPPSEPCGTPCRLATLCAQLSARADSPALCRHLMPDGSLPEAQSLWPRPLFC
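qHTS format. ASM enzyme prepared from human placenta hydrolyses the fluorogenic substrate HMU-PC0 (9 uM final) over 60 min at 37 °C after a 10 min compound preincubation.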
TGFb inhibitor – blocks TGF-b signaling | Potency, µM (titrated, usually from 46.1 µM), for inactives: at the highest dose activity, negative = inhibition, hits mostly inhibitors | HepG2 CAGA-GFP TGF-b/SMAD3 reporter, GFP fluorescence, 18 h; TGF-beta stimulated, 500 pg/mL final | 410,000 compounds, 1.2% hits; note: potency is the fitted concentration of half-maximal effect; % is set by controls: 0 for no effect and ±100 for the full control effect; nearly all actives have a fitted effect of over 65% in size
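Inhibition of TGF-beta-driven CAGA-GFP reporter expression in HEPG2 cells is measured by cellular GFP fluorescence after 18 h stimulation with 500 pg/mL recombinant TGF-beta in 1% FBS medium at 37 degrees C.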
TDP1 cell noCPT – qHTS for Inhibitors of human tyrosyl-DNA phosphodiesterase 1 (TDP1): qHTS in cells in absence of CPT; Potency, µM (highest dose often 46.2 µM), without a hit: at the top dose activity change, negative = growth inhibition, most hits filed as inhibitors; AID 686978, 2013; DT40 Tdp1-/- hTDP1 cells, no CPT, ATP luminescence, 48 h; 420,000 compounds, 15% hits; note: potency is the fitted concentration of half-maximal effect; % is set by controls: 0 for no effect and ±100 for the full control effect; nearly all actives have a fitted effect of over 55% in size
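Camptothecin absent (DMSO only). Human TDP1-complemented DT40 knockout cells, 400 cells/well, 37 °C for minimum 48 hr; ATP measured via CellTiter-Glo, 30 min dark incubation, luminescence.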
DT40 TDP1 CPT – growth inhibition of DT40 Tdp1-/-;hTDP1 cells with camptothecin (screen for TDP1 inhibitors) | chicken DT40 Tdp1-/-;hTDP1 cells + 20 nM CPT, ATP luminescence, 48 h | Potency, µM (series often up to 46.2 µM), inactives show at the top dose activity change, negative = growth inhibition, actives largely listed as inhibitors | 420,000 compounds, 12% hits; note: potency is the fitted concentration of half-maximal effect; % is set by controls: 0 for no effect and ±100 for the full control effect; nearly all actives have a fitted effect of over 55% in size
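Cell growth measured by CellTiter-Glo luminescence after a minimum 48 h, 37 C compound exposure with 20 nM CPT in Tdp1-knockout DT40 cells stably expressing hTDP1, seeded 400/well; qHTS titration format.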
HepG2 tox – HepG2 cytotoxicity, counter-screen for TGF-b inhibitors | HepG2 CAGA-GFP viability, ATP luminescence, 18 h | Potency, µM (titrated, usually from 46.1 µM), inactives show at the top dose activity change, negative = cytotoxicity, usual class: cytotoxic | 410,000 compounds, 0.76% hits | AID 588856; note: potency is the fitted concentration of half-maximal effect
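CellTiter-Glo luminescence gave cytotoxicity after 18 hours at 37 degrees C. The cells were HepG2 CAGA-GFP in 1% FBS DMEM, stimulated with 500 pg/mL TGF-beta after compound addition. %Activity was normalised to no-cell wells (complete cell-killing) and DMSO (no toxicity), and curves were fitted and classified.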
IL1B secr inh – blocks inflammasome-driven IL-1 beta release. activity change, % at 57.5 µM. THP-1 LPS/ATP IL-1B secretion, AlphaLISA, 16 h; hits give low values. 360,000 compounds, 4.7% hits; in the data active = activity change below about -50%; inconclusive = mostly about -30% to -49%; note: % is set by controls: 0 for no effect and ±100 for the full control effect
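Secreted IL-1B measured by AlphaLISA bead assay after 16 h compound exposure of THP-1 cells; compounds (final up to 57.5 uM) added 1 h before LPS (250 ng/mL) and ATP (1.25 mM) stimulation; lower signal means less secretion.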
Active calls of the source: *; ? = inconclusive; nt = no result given. Rows were chosen to be rich in hits. Some 19% of all compounds tested hit in one or more screens of this group. Unless noted, calls come from the whole dose curve; as a rule, active = well fitted curve in the direction sought with a large enough effect; inconclusive = small, poorly fitted or top-dose-only effect, or another doubt; inactive = no such curve, though single readings can be large; an effect the other way counts as inactive or inconclusive.

SMILES | ASM inhibitor | TGFb inhibitor | TDP1 cell noCPT | DT40 TDP1 CPT | HepG2 tox | IL1B secr inh
COc1ccc(CNC(=O)C(C)OC(=O)Cn2cnc3c2c(=O)n(C)c(=O)n3C)cc1 (configuration not stated) | nt | -24% | -1% | -7% | -5% | 19
O=C1CN(C(=O)c2ccc(Br)o2)C(c2ccccc2)c2cc(Br)ccc2N1 (configuration not stated) | ? | ? | 21µM* | 16µM* | -26% | ?
O=C(c1ccc(N2CCCC2)c([N+](=O)[O-])c1)N1CCN(S(=O)(=O)c2ccccc2)CC1 | -6% | -3% | ? | -5% | -21% | ?
CC(C)(C)c1ccccc1NC(=O)Nc1nc(C(N)Cc2ccc(F)cc2)cs1 (configuration not stated) | nt | ? | 21µM* | ? | -107% | -53*
Cc1ccc(S(=O)(=O)O/N=C2\CCCc3ccccc32)cc1 | 3% | 6% | -1% | -22% | 5% | 25
Cc1ccc(C(C(=O)NCC2CCCO2)N(Cc2ccccc2)C(=O)c2ccc(-c3ccccc3)[nH]2)o1 (configuration not stated) | -14% | ? | ? | ? | -7% | -79*
COc1ccc(NS(=O)(=O)c2cc(NC(=O)c3ccco3)ccc2N2CCCCC2)cc1 | -10% | -12% | 18µM* | ? | -30% | 0
Cc1cc(C(=O)COc2ccccc2[N+](=O)[O-])c(C)n1C1CC1 | 0% | -10% | ? | 23µM* | -1% | 2
O=S(=O)(Nc1cc(F)ccc1F)c1ccc2[nH]c3c(c2c1)CCCC3 | nt | ? | ? | ? | -52% | nt
CC(=O)c1cccc(-n2c(=O)c3c4c(sc3n(Cc3cccc(C)c3)c2=O)CN(C(C)=O)CC4)c1 | nt | 1% | 15µM* | 16µM* | -1% | nt
CCN1CCN(C(=O)CSc2cc(=O)n(C)c3ccccc23)CC1 | 5% | 0% | 6% | 2% | -7% | -18
O=C(CCC1CCN(C(=O)CC2=CCCCC2)CC1)NCc1ccc(F)cc1 | nt | -13% | ? | ? | -24% | 1
OC(COC(c1ccc(Cl)cc1)c1ccc(Cl)cc1)CN1CCN(c2ccccn2)CC1 (configuration not stated) | -13% | ? | 16µM* | ? | 14µM* | -84*
CCN(c1ccccc1)S(=O)(=O)c1ccc(OC)c(NC(=O)c2ccco2)c1 | nt | 10% | 21µM* | ? | -3% | 14
CCc1cccc(C)c1Nc1c(-c2ccc(F)cc2)nc2sccn12 | nt | ? | ? | ? | -35% | nt
CCOC(=O)C1=C(O)/C(=C\c2cc(C)n(-c3ccccc3F)c2C)N=C1C | 47% | 1% | 23µM* | 12µM* | -9% | 5
CN(C)c1ccc(CNC(=O)C2Cc3c(-c4cccc(C(N)=O)c4)ccnc3O2)cc1 (configuration not stated) | nt | 5% | 23µM* | ? | 1% | -13
Cc1ccc(S(=O)(=O)N2[C@@H](c3ccc(C(C)(C)C)cc3)C(C(=O)O)=CC[C@H]2c2ccc3c(c2)OCO3)cc1 | -1% | ? | ? | ? | -23% | 27
O=C(N/N=C/c1ccc(-c2ccc([N+](=O)[O-])cc2)o1)c1cccnc1 | -1% | -19% | -22% | 1% | 1% | -11
CN(C(=O)c1cccc(NC(=O)Cc2ccc(NC(=O)C3CCCN(S(=O)(=O)c4cccc([N+](=O)[O-])c4)C3)cc2)c1)C1CCCC1 (configuration not stated) | -1% | ? | ? | -25% | 1% | -3
Cc1[nH]c2ccc(-c3n[nH]c(=S)n3-c3ccccc3)cc2c1C | -1% | -4% | ? | -14% | 5% | 2
Cc1ccc(Cl)cc1NC(=O)Cn1c(=O)c2ccccc2n2nncc12 | nt | 24% | -8% | 4% | 3% | nt
CCCCn1nnnc1C(c1cc2ccccc2o1)N1CCN(C/C=C/c2ccccc2)CC1 (configuration not stated) | nt | ? | 16µM* | 21µM* | -18% | -11
CN(C)c1cccc2c(/C=N/O)ccc(N(C)C)c12 | 1% | 18% | -20% | 19% | -7% | 7
COc1ccc(N(CC(=O)NCCSCc2ccco2)S(=O)(=O)c2ccccc2)cc1Cl | -2% | 3% | 21µM* | 15µM* | 4% | -3
SMILES | ASM inhibitor | TGFb inhibitor | TDP1 cell noCPT | DT40 TDP1 CPT | HepG2 tox | IL1B secr inh
Cc1onc(-c2ccccc2)c1C(=O)N/N=C/c1cn(C)c2ccccc12 | -2% | -3% | ? | -24% | 0% | 30
CCOc1cc(N2CCOCC2)c(OCC)cc1NC(=O)Cn1nc(C)c([N+](=O)[O-])c1C | 2% | -18% | ? | -9% | 4% | -2
Cc1cc(Br)ccc1SCC(=O)OC/C(O)=C(\C#N)c1nc2ccccc2[nH]1 | -2% | -30% | 21µM* | ? | -27% | 0
CC(C)c1cnc2c(c1SCc1cccc(C(F)(F)F)c1)c(=O)n(C)c(=O)n2C | nt | 0% | 23µM* | ? | -17% | nt
Cc1nnc(N=c2ssnc2Cl)o1 | -3% | 2.5µM* | 1µM* | 1µM* | -40% | -15
COc1ccc(NC(=O)N(C)C[C@H]2OCCCC[C@@H](C)Oc3ccc(N(C)C)cc3C(=O)N([C@H](C)CO)C[C@@H]2C)cc1 | nt | 1% | ? | -27% | 4% | 13
CC(CNS(=O)(=O)c1ccccc1)Sc1nncn1C (configuration not stated) | 0% | 23% | -1% | -8% | 7% | 23
O=C(NC1=NCCS1)c1ccccc1OCc1ccccc1Cl | -1% | -31% | ? | -13% | -42% | 0
COc1ccc(CNC(=O)CSc2ncc3c(n2)-c2ccc(Cl)cc2N(Cc2ccc(F)cc2)S3(=O)=O)cc1OC | nt | -10% | 12µM* | 12µM* | -22% | nt
COc1ccc(N(C(=O)c2cccc(C)c2)S(=O)(=O)c2ccc(C)cc2)cc1 | nt | -23% | ? | 18µM* | -1% | nt
COc1ccc2c(-c3ccc(OCCN4CCOCC4)cc3)c(-c3ccccc3OC)sc2c1 | ? | 6% | 21µM* | 21µM* | -23% | -4
CCn1c(C)nc2cc(C(=O)OC(C(F)(F)C(F)F)C(F)(F)C(F)F)ccc21 | -8% | 3% | 18µM* | ? | 6% | 2
Cc1ccc(N(C(C)C(=O)N2CCOCC2)S(C)(=O)=O)cc1C (configuration not stated) | 8% | -5% | -6% | -15% | -8% | 18

Screens as filed in PubChem BioAssay.
